Assay results reported in PubChem BioAssay (NCATS).
Records with an inconclusive call do not appear. A number with no mark means an inactive call. Active and inactive are the calls of the source. Calls follow the shape of the dose curve; as a rule, active = well fitted curve in either direction with a large enough effect (not every such curve was filed as active); inconclusive = small, poorly fitted or top-dose-only effect, or another doubt; inactive = flat fitted curve, though single readings scatter.

Assay: AP1 Signaling Pathway (AID 357)
Details: ME-180 (cervical carcinoma) AP-1-bla reporter, EGF-induced, beta-lactamase ratio, 5 h; at 17.2 µM (top of the series) unless noted
Outline: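 AP-1-bla ME-180 cells with beta-lactamase reporter under AP-1 response element, stimulated with EC50 EGF; compounds titrated, 5 hours at 37 degrees Celsius. CCF4 read at 460/530 nm ratio; positive and negative modulators judged by AC50.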
% is scaled to controls: 0 for no effect and ±100 for the full control effect.

Row | Structure (SMILES) | activity change, negative = inhibition [%]
1 | Cn1c(=O)[nH]c(=O)c2c1nc(Br)n2CCSc1ncccn1 | 5.72
2 | CCOC(=O)c1c(CN2CCN(C)CC2)n(C)c2cc(Br)c(OC)cc12 | 5.82
3 | Cc1cccc(COc2ccc(/C(O)=C3\C(=O)C(=O)N(CCN(C)C)C3c3ccncc3)cc2)c1 (stereo not drawn) | 4.68
4 | COC(=O)CCc1c(C)[nH]c(=S)[nH]c1=O | 7.36
5 | Oc1ccccc1-c1nc(NCCN2CCOCC2)c2ccccc2n1 | -13.2
6 | COc1ccc(Nc2nc(Nc3ccc(OC)cc3)nc(-n3[nH]c(=O)c(C)c3C)n2)cc1 | 22.4
7 | CCc1c(C(=O)O)[nH]c2ccc(Br)cc12 | 8.39
8 | COc1ccccc1N1CCN(C2CCN(C(=O)c3cc(OC)c(OC)c(OC)c3)CC2)CC1 | 12.5

Assay: NFAT Signaling Pathway (AID 444);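 also: carbachol stimulus at about its EC50 of 1 µM final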
Details: Jurkat NFAT-bla M1, carbachol, beta-lactamase ratio, 5 h; at 17.2 µM (top of the series) unless noted
Outline: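 Jurkat cells carrying an NFAT-driven β-lactamase reporter and co-transfected muscarinic M1 receptor were treated with compound plus carbachol (1 uM final, an EC50 level) for 5 h at 37 °C. CCF4 loading followed for 1 h at RT; 460/530 nm ratio gave %activity.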

Row | Structure (SMILES) | activity change, negative = inhibition
9 | O=C(Oc1cccnc1)c1ccco1 | 5.81%
10 | CCOC(=O)c1c(N)sc(=S)c2c1CCC2 | -6.19%
11 | Cc1c(O)c(CN2CCCC(C)C2)cc2c3c(c(=O)oc12)CCC3 (stereo not drawn) | -10.5%
12 | CC(C)c1nc2n[nH]c(N)c2c2c1CCCC2 | 6.42%
13 | O=C(O)CC1SC(=Nc2cccc(C(F)(F)F)c2)NC1=O (stereo not drawn) | 9.67%
14 | O=C1CCc2nc3ccccc3c(=O)n2N1 | 22.2%
15 | NS(=O)(=O)c1cc2c(cc1Cl)NC(C1C[C@H]3C=C[C@@H]1C3)NS2(=O)=O (stereo partly drawn) | -20.1%
16 | COc1ccc(OC)c(NC(=O)CSc2nnc(-c3ccco3)n2-c2ccc(C(=O)O)cc2)c1 | 15.9%
17 | COc1ccccc1C(=O)Nc1cc(Cl)ccc1O | -2.92%
18 | CCn1cc(/C=N/O)c(C)n1 | -4.37%
19 | CCOC(=O)c1c(C)n(C)c2ccc(OC)c(NC(=O)CN3CCN(Cc4ccccc4)CC3)c12 | -8.48%
20 | Cc1c(C)n(C(=O)CSc2nccn2C)c2ccccc12 | -0.559%
21 | CC(=O)c1cc(C#N)c(SCC(=O)C(C)(C)C)nc1C | -23.2%
22 | CCOC(=O)c1[nH]c2ccc(OC)cc2c1NC(=O)CCN1CCCC(C)C1 (stereo not drawn) | -82.5% (active)
23 | N/C(=N\S(=O)(=O)c1ccc(Cl)s1)c1ccccc1 | -13.4%
24 | C=CCNc1nc(-c2ccc(O)c(C(N)=O)c2)cs1 | 25.2%
25 | Cc1sc(-n2c(C)ccc2C)c(C#N)c1C | -9.11%
26 | CC(NC(=O)NCCCC(=O)O)(C(F)(F)F)C(F)(F)F | -1.55%

Row | Structure (SMILES) | activity change, negative = inhibition
27 | COc1ccc(/C(O)=C2\C(=O)C(=O)N(Cc3ccco3)C2c2cc(OC)ccc2OC)cc1 (stereo not drawn) | -18%
28 | COc1ccc(C2C(C#N)=C(C)NC3=C2C(=O)c2ccccc23)cc1 (stereo not drawn) | -27.8%
29 | COc1cc(NC(=O)NC(C)(C(F)(F)F)C(F)(F)F)cc(OC)c1OC | 19.4%
30 | CCCOc1ccc(C2/C(=C(/O)c3ccccc3)C(=O)C(=O)N2CCCN(C)C)cc1OC (stereo not drawn) | 3.58%
31 | Cc1noc(NS(=O)(=O)c2ccc(NC(=O)COc3ccccc3)cc2)c1C | 1.26%
32 | O=C(NCc1ccco1)c1cnn2c1NC(c1ccccc1)CC2C(F)(F)F (stereo not drawn) | -2.99%
33 | O=C(CN1C(=O)c2ccccc2S1(=O)=O)c1ccccc1 | -11.7%
34 | CCCOc1ccc(/C(O)=C2/C(=O)C(=O)N(CCN3CCOCC3)C2c2ccccc2)cc1 (stereo not drawn) | 4.9%
35 | COC(=O)/C=c1/s/c(=C(\C#N)C(=O)NCc2ccco2)n(-c2ccccc2)c1=O | -25.7%
36 | COCCNc1oc(-c2ccc(F)cc2)nc1C#N | 7.25%
37 | COC(=O)c1ccc(CSc2nc(N3CCOCC3)c3c(c2C#N)CC(C)(C)OC3)o1 | -8.92%
38 | CCOc1cccc(-c2nn3c(-c4ccccn4)nnc3s2)c1 | -14.4%
39 | COc1cccc(COc2nc3c(c(=O)n(C)c(=O)n3C)n2C)c1 | 12.8%
40 | CC1(C(=O)CSc2nc3ccccc3[nH]2)CCC(=O)O1 (stereo not drawn) | 3.87%
41 | Cn1c(=O)[nH]c(=O)c2c1nc(Br)n2CCSc1ncccn1 | -10.8%
42 | CCOC(=O)c1c(CN2CCN(C)CC2)n(C)c2cc(Br)c(OC)cc12 | 20.5%
43 | Cc1cccc(COc2ccc(/C(O)=C3\C(=O)C(=O)N(CCN(C)C)C3c3ccncc3)cc2)c1 (stereo not drawn) | 13.1%
